Source: the OligoGym collection

biological target: IPO9; experiment: pooled miR-30 sensor sort-seq; sequence = guide strand; details: shRNA
Also: reference of the scale not given here.

Sequence | sensor-assay potency score (higher = more potent)
TTTGCTTATCGATTCTCTCAAC | -1.05
TTGTATTTCGTACTACTGTTGT | -0.494
TATTGTTTCAAGATGACTGATG | -0.429
TTGTCATCTGCATTGATGCCAT | -0.517
TTTTTGGCTGACTTAGAGCGGG | -0.902
TAATCTGTTCTTCAGCAGCCGC | -1.2
TTTGTATTTCGTACTACTGTTG | -0.688
TTACAGAGTGCCACAGAGCTGA | -0.313
TTCTAGCTGAGTGTGCACCAGA | -0.519
TTATCGATTCTCTCAACCCATT | -1.16
TTGCTTTCCATGCTTGCTGTGA | -0.476

biological target: IQCF1; experiment: as above; details: shRNA

Sequence | sensor-assay potency score (higher = more potent)
TTTCTCATTGGCATTGTCCACT | -0.377
TTGTCCACTGTCTGTGTCTCAA | -0.831
TTTGAGGGTTCCTTCGTCTTTT | -0.864
ATACACTCTGTCACAATGCAAG | -1.11
TTGAGCACCTGGCAATAGCGTC | -1.02
TTGGCTGTGACTCTGTACTGGC | -0.0836
TTCTTCAGAATCTTGGACAGTA | 0.482
ATCTTTGTCAGAGAGCTTCTTT | 0.163
TTGATCTTGGTGGCTACCGTAT | -0.916
TAGCCTCTGCCTTTGACTCTGC | -0.296
TACCGTATCTTTGTCAGAGAGC | -0.874
TGGAGTTTTAGCCTCTGCCTTT | -0.954

biological target: IQCJ; experiment: as above; details: shRNA

Sequence | sensor-assay potency score (higher = more potent)
TCTCTGAGGAGACAGAGGGTGG | -1.51
TAGAGAAGAATCACCTTCCTTC | 0.583
TAGAGGATTCTGCAATCTTTTC | -1.5
TTGAGAGTATGTATGAACCCAG | 0.0169
TCCATCATTAACTTGTTCTAGA | -0.697
ATATTTTCCATCATTAACTTGT | 0.105
TCGGAGAAGGTGTTCATGCTGA | -0.401
TTCTCTGAGGAGACAGAGGGTG | -0.857
TTCCATCATTAACTTGTTCTAG | -0.41
TTTTCCATCATTAACTTGTTCT | -0.253
TCGCTGAATGATTTTCACCTTT | -0.759

biological target: IREB2; experiment: as above; details: shRNA

Sequence | sensor-assay potency score (higher = more potent)
TAAAGTAAGAGAAACTGGCAGA | -0.195
TTTTCTTCAAAAACCACTCTTG | -0.106
TTTAGATACATCGAAGAACTTC | -0.321
TTCGAAACAATTTCACAGCTTT | 1.18
TATTGTAGTTCGATCAACTATA | -0.8
TAGTATAACATGTTCTTCCTCT | 0.5
